These results are taken from PubChem BioAssay (NCI).

Each structure is given as a SMILES string. About 83,000 compounds went through this panel and 20% of them were active in at least one assay; those are over-represented in the sample as a whole.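 Each cell line was grown in a 96-well plate and treated with one concentration of compound for 48 hours. Values below 10 were considered active.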 Unmarked numbers belong to inactive results. Calls of active or inactive are those of the source.

Some test systems named below: HCT-15 colon; HT29 colon; SNB-75 CNS; SNB-19 CNS; U251 CNS; PC-3 prostate; SK-MEL-5 melanoma; UACC-62 melanoma; LOX IMVI melanoma; SK-MEL-28 melanoma; SK-MEL-2 melanoma; EKVX NSCLC; SN12C renal; UO-31 renal; TK-10 renal; ACHN renal; CAKI-1 renal; A498 renal; MOLT-4 leukemia; CCRF-CEM leukemia.
What all share (experiment): NCI-60 one-dose screen, 48 h (100 = growth as untreated, 0 = no growth, -100 = all killed)
What all share (details): 10 µM unless noted

Take `Cc1cccc(C)c1-c1cc(Cc2ccc(Cl)cc2)c(=O)[nH]n1`: the growth is 107% in the test on HCT-15 colon; 105% with HT29 colon; 90.5% in the test on SNB-75 CNS; 80.9% in the test on SNB-19 CNS; 101% in the test with U251 CNS; 97.2% with PC-3 prostate. For the same compound, the growth in the test on SK-MEL-5 melanoma is 98.8%; with UACC-62 melanoma it was 93.7%; in the test with LOX IMVI melanoma it was 93.4%; in the test with SK-MEL-28 melanoma, 108%; in the test on SK-MEL-2 melanoma, 114%; in the test with EKVX NSCLC it was 92.8%. The growth in the test on SN12C renal is 89.5%; in the test with UO-31 renal, 52.5%; in the test with TK-10 renal it was 114%; with ACHN renal it was 112%; in the test on CAKI-1 renal, 146%; in the test on A498 renal, 104%. Moreover, the growth in the test with MOLT-4 leukemia was 74.3%.

For the compound `NNC(=O)/C(=C\c1ccc([N+](=O)[O-])cc1)CC(=O)c1ccc(Cl)c(Cl)c1`, the growth with HCT-15 colon is 89.6%; in the test on HT29 colon it was 88.4%; in the test with SNB-75 CNS it was 63.3%; in the test with SNB-19 CNS, 89.6%; in the test on U251 CNS, 91.8%; in the test with PC-3 prostate, 79.4%. Further, the growth was 93.6% in the test with SK-MEL-5 melanoma; 73.8% with UACC-62 melanoma; 71.3% in the test with LOX IMVI melanoma; 103% in the test with SK-MEL-28 melanoma; 95.7% in the test on SK-MEL-2 melanoma; 69.5% in the test with EKVX NSCLC. Further, the growth in the test with SN12C renal was 88%; in the test on UO-31 renal it was 58.6%; in the test on TK-10 renal, 97.5%; in the test on ACHN renal, 91.1%; in the test on CAKI-1 renal it was 66.8%; with CCRF-CEM leukemia, 80.9%. Further, the growth with MOLT-4 leukemia was 61.4%.

In the case of `CC(=O)OCCCCCNc1ccccc1`, the growth was 107% in the test with HCT-15 colon; 99.2% with HT29 colon; 103% with SNB-75 CNS; 107% with SNB-19 CNS; 100% with U251 CNS; 100% in the test with PC-3 prostate. In addition, the growth was 106% in the test with SK-MEL-5 melanoma; 106% in the test with UACC-62 melanoma; 100% in the test on LOX IMVI melanoma; 106% with SK-MEL-28 melanoma; 102% in the test with SK-MEL-2 melanoma; 104% with EKVX NSCLC. Besides, the growth is 103% with SN12C renal; 88.1% in the test with UO-31 renal; 107% in the test with TK-10 renal; 101% in the test with ACHN renal; 95.7% with CAKI-1 renal; 103% in the test with CCRF-CEM leukemia. The growth in the test with MOLT-4 leukemia is 91.3%.

For the compound `COc1ccc(C(=O)c2cc(C)c(OC)c(C)c2)c(OC)c1O`, the growth was 8.64% (active) with HCT-15 colon; 26.6% in the test with HT29 colon; 57.8% in the test with SNB-75 CNS; 22.2% with SNB-19 CNS; 14.5% in the test with U251 CNS; 19.5% with PC-3 prostate. The growth is -34.5% (active) in the test on SK-MEL-5 melanoma; 30.3% with UACC-62 melanoma; 21.5% in the test on LOX IMVI melanoma; 48.8% in the test on SK-MEL-28 melanoma; 26.8% in the test on SK-MEL-2 melanoma; 59.2% in the test with EKVX NSCLC. In addition, the growth is 28.8% in the test on SN12C renal; 36.6% in the test with UO-31 renal; 58.5% with TK-10 renal; 22.5% in the test with ACHN renal; 39.5% in the test with CAKI-1 renal; 16.3% with CCRF-CEM leukemia.

In the case of `COc1ccc(CNCCN2C(=O)c3ccc4c5c(ccc(c35)C2=O)C(=O)N(CCNCc2ccc(OC)cc2)C4=O)cc1`, the growth with HCT-15 colon was -68.1% (active); with HT29 colon, -55.3% (active); with SNB-75 CNS it was -95.7% (active); with SNB-19 CNS, -90.9% (active); with U251 CNS it was -91.8% (active); in the test with PC-3 prostate it was -76% (active). Also, the growth in the test with SK-MEL-5 melanoma is -99.6% (active); in the test on UACC-62 melanoma it was -84.4% (active); with LOX IMVI melanoma it was -74.7% (active); with SK-MEL-28 melanoma, -96.2% (active); in the test on SK-MEL-2 melanoma it was -74.2% (active); in the test on EKVX NSCLC it was -69.3% (active). Moreover, the growth was -87.9% (active) with SN12C renal; -76.6% (active) in the test on UO-31 renal; -61.7% (active) with TK-10 renal; -74.3% (active) in the test on ACHN renal; -53.8% (active) in the test on CAKI-1 renal; -16.3% (active) in the test on CCRF-CEM leukemia.

Take `CO[C@@H]1[C@H](N(C)C(=O)c2ccccc2)C[C@@H]2O[C@]1(C)n1c3ccccc3c3c4c(c5c6ccccc6n2c5c31)C(=O)NC4=O`: the growth with HCT-15 colon was 25%; in the test with HT29 colon it was 42.8%; with SNB-75 CNS, -14.8% (active); in the test on SNB-19 CNS it was 63.6%; in the test with U251 CNS, 44.3%; in the test with PC-3 prostate, 26.3%. Also, the growth with SK-MEL-5 melanoma was 40%; in the test on UACC-62 melanoma, 34.1%; in the test with LOX IMVI melanoma, 31.4%; in the test on SK-MEL-28 melanoma, 83.1%; in the test with SK-MEL-2 melanoma, 55.1%; with EKVX NSCLC it was 27.9%. Moreover, the growth with SN12C renal was 33.4%; in the test with UO-31 renal it was -35.6% (active); with TK-10 renal, -20.3% (active); with ACHN renal, 35.4%; in the test with CAKI-1 renal, -10.8% (active); with CCRF-CEM leukemia, 44.5%. Besides, the growth in the test with MOLT-4 leukemia is 32.8%.

Turning to `CCCCCCCCOc1ccc(/C=N/Nc2cc(C)nc3ccc(Cl)cc23)cc1`, the growth was -82.3% (active) with HCT-15 colon; -55.9% (active) in the test with HT29 colon; 52.2% in the test with SNB-75 CNS; 9.5% (active) with SNB-19 CNS; -61% (active) with U251 CNS; -62.9% (active) with PC-3 prostate. The growth with SK-MEL-5 melanoma is 96%; in the test with UACC-62 melanoma it was 91.2%; in the test with LOX IMVI melanoma it was -90.7% (active); with SK-MEL-28 melanoma, 64.3%; in the test on SK-MEL-2 melanoma, 95.6%; in the test on EKVX NSCLC, 55.7%. For the same compound, the growth with SN12C renal was -82.4% (active); with UO-31 renal, 79.2%; with TK-10 renal, -35.7% (active); with ACHN renal, -1.15% (active); in the test with CAKI-1 renal, 41.6%; in the test on CCRF-CEM leukemia, 2.23% (active).

Consider `CNC(=O)Nc1ccc(-c2nc(N3CCOCC3)nc3c2cnn3C2CCOCC2)cc1`, for which the growth in the test on HCT-15 colon is 8.73% (active); in the test on HT29 colon, 6.44% (active); in the test with SNB-75 CNS it was -37.9% (active); in the test with SNB-19 CNS, 7.91% (active); with U251 CNS it was 4.14% (active); in the test on PC-3 prostate, 6.22% (active). Moreover, the growth in the test on SK-MEL-5 melanoma was -47.7% (active); with UACC-62 melanoma, -39.6% (active); in the test on LOX IMVI melanoma, 4.58% (active); in the test on SK-MEL-28 melanoma, -14.1% (active); with SK-MEL-2 melanoma it was -23.8% (active); in the test with EKVX NSCLC it was -24.3% (active). Besides, the growth with SN12C renal was 7.06% (active); in the test with UO-31 renal it was -23.5% (active); with TK-10 renal, -38% (active); with ACHN renal, 4.27% (active); with CAKI-1 renal, -19.3% (active); with CCRF-CEM leukemia, 23.8%.
